# Measurements published in publication PMC7862700, “An all-to-all approach to the identification of sequence-specific readers for epigenetic DNA modifications on cytosine”.
# Tests used:
# Assay in all cases: DAPPL (digital affinity profiling via proximity ligation, sequencing); 10 mM Tris-HCl pH 7.5, 50 mM NaCl, 1 mM DTT, 4% glycerol, room temperature, 30 min; GST-TFs on glutathione beads, 16-mer random dsDNA library, 0.1% formaldehyde crosslink after washing; high values mean tight binding
# FLI1 = target: T1, FLI1 (Homo sapiens, UniProt Q01543 1-452); conditions: protein: recombinant; tags: N-terminal GST; dsDNA, one strand shown
# T1 sequence: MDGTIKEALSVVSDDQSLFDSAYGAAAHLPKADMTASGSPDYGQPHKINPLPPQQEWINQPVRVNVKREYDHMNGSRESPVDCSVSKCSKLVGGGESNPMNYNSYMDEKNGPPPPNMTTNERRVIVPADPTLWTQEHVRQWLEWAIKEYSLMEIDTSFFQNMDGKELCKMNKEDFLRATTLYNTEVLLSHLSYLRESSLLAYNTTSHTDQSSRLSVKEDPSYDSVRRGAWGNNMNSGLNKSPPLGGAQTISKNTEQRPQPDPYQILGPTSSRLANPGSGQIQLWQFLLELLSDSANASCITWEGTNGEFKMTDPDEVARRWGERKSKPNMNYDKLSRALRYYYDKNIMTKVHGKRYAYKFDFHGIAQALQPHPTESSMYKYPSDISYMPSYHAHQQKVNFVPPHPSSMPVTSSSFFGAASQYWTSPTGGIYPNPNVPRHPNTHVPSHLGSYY
# In short: (§1)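 Human transcription factors fused to GST were expressed in yeast, captured on glutathione beads, given DNA barcodes and pooled with a GST-only negative control. Pools were incubated with 200 nmole of a 16-mer random double-stranded DNA library in Tris/NaCl/DTT/glycerol buffer at room temperature for 30 min. They were then washed, crosslinked with 0.1% formaldehyde, proximity-ligated (BsaI/T4 ligase, 1 h, 37 °C), PCR-amplified and sequenced on an Illumina NextSeq500. Binding signal is each 6-mer's read frequency for a factor divided by its frequency for the GST control.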
# ELK1 = target: T2, ELK1 (Homo sapiens, UniProt P19419 1-428); conditions: protein: recombinant; tags: N-terminal GST; dsDNA, one strand shown
# T2 sequence: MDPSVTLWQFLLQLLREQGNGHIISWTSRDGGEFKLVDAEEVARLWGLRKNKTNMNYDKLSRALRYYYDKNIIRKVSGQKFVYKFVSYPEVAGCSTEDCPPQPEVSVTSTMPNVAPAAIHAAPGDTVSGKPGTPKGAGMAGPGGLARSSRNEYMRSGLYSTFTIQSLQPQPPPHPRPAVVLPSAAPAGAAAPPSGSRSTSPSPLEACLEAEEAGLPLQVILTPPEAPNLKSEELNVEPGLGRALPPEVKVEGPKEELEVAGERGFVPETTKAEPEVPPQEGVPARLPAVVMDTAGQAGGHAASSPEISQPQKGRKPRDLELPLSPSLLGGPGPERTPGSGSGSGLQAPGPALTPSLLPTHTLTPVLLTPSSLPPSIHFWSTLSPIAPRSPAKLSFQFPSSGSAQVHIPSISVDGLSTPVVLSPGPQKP
# In short: as §1
# GABPA = target: T3, GABPA (Homo sapiens, UniProt Q06546 1-454); conditions: protein: recombinant; tags: N-terminal GST; dsDNA, one strand shown
# T3 sequence: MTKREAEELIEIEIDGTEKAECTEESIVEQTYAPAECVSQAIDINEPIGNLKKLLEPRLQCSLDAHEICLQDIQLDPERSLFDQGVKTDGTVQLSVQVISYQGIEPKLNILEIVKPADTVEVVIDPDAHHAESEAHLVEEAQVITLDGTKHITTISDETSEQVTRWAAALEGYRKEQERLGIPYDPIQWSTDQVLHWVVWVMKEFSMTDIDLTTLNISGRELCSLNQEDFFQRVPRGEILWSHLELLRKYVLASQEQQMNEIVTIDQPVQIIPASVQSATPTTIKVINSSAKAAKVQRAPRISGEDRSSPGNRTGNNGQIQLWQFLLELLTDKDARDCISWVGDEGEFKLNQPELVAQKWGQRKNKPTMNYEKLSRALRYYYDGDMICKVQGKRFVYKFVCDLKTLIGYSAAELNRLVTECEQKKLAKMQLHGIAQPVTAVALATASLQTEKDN
# In short: as §1
# ERG = target: T4, ERG (Homo sapiens, UniProt P11308 1-479); conditions: protein: recombinant; tags: N-terminal GST; dsDNA, one strand shown
# T4 sequence: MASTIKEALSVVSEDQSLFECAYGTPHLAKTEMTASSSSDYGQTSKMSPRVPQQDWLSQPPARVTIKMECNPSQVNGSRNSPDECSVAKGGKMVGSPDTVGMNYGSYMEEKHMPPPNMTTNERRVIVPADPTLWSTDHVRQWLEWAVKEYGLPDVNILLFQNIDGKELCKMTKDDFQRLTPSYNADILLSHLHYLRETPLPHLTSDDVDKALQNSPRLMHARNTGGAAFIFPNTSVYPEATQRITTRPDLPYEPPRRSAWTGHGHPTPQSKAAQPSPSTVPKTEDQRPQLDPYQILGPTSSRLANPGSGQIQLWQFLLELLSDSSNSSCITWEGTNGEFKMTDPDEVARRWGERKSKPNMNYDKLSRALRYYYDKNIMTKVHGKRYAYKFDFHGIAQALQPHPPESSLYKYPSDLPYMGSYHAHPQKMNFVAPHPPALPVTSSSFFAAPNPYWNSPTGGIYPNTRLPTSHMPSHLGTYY
# In short: as §1
# ELF1 = ELF1 (Homo sapiens, UniProt P32519 1-619); conditions: protein: recombinant; tags: N-terminal GST; dsDNA, one strand shown
# Sequence of ELF1 (P32519 whole entry): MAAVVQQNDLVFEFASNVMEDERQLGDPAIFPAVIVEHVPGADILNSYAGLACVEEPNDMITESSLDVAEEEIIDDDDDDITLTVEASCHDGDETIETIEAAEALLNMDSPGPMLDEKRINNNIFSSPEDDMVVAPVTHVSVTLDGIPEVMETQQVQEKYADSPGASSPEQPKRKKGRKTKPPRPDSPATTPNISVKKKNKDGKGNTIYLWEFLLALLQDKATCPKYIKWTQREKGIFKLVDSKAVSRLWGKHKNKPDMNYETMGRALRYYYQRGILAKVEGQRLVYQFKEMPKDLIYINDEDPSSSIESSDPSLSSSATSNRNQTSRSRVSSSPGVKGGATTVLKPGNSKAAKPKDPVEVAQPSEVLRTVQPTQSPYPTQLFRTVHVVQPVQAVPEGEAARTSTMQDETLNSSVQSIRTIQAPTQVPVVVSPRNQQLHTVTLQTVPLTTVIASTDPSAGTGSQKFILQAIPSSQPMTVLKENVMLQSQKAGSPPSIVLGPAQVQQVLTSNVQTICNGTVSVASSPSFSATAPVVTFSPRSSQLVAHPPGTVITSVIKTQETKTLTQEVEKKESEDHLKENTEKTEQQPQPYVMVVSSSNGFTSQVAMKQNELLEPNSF
# In short: as §1
# EHF = target: T5, EHF (Homo sapiens, UniProt Q9NZC4 1-300); conditions: protein: recombinant; tags: N-terminal GST; dsDNA, one strand shown
# T5 sequence: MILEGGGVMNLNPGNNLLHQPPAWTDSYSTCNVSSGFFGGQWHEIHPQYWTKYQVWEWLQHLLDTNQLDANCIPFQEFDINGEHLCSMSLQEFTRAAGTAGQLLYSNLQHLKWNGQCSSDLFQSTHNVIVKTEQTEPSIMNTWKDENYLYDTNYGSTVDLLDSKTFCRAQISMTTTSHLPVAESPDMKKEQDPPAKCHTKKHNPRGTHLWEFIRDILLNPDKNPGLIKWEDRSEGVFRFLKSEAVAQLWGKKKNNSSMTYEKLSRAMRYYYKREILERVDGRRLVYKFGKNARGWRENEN
# In short: as §1
# SPI1 = SPI1 (Homo sapiens, UniProt P17947 1-270); conditions: protein: recombinant; tags: N-terminal GST; dsDNA, one strand shown
# In short: as §1
# SPIB = SPIB (Homo sapiens, UniProt Q01892 1-262); conditions: protein: recombinant; tags: N-terminal GST; dsDNA, one strand shown
# Sequence of SPIB (Q01892 whole entry): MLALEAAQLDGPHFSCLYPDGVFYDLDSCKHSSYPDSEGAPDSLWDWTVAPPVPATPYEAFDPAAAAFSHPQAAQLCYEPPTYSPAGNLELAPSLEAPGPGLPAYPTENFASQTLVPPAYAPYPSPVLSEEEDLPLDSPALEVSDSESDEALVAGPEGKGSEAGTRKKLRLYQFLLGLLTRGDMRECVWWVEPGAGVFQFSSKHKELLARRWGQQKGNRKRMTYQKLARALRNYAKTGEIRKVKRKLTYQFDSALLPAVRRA
# In short: as §1
# ELK3 = target: T6, ELK3 (Homo sapiens, UniProt P41970 1-407); conditions: protein: recombinant; tags: N-terminal GST; dsDNA, one strand shown
# T6 sequence: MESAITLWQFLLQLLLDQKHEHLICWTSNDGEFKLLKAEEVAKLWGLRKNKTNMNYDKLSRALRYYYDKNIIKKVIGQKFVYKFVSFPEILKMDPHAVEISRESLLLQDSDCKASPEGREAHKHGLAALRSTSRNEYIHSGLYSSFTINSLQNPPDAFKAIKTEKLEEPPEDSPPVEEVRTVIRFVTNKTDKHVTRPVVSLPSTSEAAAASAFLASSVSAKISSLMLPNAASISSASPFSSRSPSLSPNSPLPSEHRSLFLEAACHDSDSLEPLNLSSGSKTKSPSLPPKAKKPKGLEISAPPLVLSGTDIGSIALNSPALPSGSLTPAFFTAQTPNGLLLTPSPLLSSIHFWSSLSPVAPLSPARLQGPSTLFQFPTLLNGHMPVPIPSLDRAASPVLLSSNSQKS
# In short: as §1
# FEV = target: T7, FEV (Homo sapiens, UniProt Q99581 1-238); conditions: protein: recombinant; tags: N-terminal GST; dsDNA, one strand shown
# T7 sequence: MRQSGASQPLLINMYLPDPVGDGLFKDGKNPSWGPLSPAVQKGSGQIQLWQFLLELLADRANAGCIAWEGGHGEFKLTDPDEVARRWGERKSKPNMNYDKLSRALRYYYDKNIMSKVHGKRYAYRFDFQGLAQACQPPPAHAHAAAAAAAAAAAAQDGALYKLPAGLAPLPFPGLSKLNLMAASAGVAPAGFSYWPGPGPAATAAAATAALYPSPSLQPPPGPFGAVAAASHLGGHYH
# In short: as §1
# ETV5 = ETV5 (Homo sapiens, UniProt P41161 1-510); conditions: protein: recombinant; tags: N-terminal GST; dsDNA, one strand shown
# Sequence of ETV5 (P41161 whole entry): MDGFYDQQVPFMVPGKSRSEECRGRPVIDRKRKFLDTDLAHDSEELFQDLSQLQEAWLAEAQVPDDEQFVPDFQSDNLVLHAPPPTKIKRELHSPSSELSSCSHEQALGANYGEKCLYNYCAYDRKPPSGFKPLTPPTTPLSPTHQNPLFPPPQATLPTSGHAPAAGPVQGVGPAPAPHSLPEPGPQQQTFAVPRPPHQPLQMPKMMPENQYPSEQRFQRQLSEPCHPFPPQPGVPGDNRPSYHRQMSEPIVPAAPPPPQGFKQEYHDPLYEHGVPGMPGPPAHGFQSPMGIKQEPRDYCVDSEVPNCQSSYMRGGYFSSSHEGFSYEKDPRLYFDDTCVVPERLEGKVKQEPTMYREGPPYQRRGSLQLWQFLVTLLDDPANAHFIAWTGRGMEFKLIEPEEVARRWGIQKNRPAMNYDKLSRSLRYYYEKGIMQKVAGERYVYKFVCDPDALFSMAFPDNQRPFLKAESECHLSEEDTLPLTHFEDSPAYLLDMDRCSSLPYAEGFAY
# In short: as §1
# HSF1 = HSF1 (Homo sapiens, UniProt Q00613 1-529); conditions: protein: recombinant; tags: N-terminal GST; chain copies: 3; dsDNA, one strand shown
# Sequence of HSF1 (Q00613 whole entry): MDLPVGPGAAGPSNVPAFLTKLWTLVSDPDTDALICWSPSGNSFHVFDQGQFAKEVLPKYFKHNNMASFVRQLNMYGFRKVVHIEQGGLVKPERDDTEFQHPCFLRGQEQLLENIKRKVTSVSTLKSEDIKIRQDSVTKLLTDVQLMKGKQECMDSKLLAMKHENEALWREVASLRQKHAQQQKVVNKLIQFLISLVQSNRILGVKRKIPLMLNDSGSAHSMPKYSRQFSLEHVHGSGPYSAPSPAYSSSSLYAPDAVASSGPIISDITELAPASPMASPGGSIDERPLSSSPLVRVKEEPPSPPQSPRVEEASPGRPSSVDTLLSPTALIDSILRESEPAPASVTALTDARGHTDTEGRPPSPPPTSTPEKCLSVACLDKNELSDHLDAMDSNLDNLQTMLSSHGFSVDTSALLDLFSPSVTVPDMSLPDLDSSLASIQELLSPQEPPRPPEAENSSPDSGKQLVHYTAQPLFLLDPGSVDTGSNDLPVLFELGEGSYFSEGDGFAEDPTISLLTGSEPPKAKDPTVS
# In short: as §1
# SPIC = target: T8, SPIC (Homo sapiens, UniProt Q8N5J4 1-248); conditions: protein: recombinant; tags: N-terminal GST; dsDNA, one strand shown
# T8 sequence: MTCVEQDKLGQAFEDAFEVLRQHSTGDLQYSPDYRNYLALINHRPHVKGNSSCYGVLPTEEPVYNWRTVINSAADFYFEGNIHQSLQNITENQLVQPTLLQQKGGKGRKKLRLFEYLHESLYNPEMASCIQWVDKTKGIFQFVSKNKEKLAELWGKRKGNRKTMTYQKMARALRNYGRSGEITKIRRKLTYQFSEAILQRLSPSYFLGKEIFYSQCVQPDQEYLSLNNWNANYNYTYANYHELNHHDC
# In short: as §1
# ELF4 = ELF4 (Homo sapiens, UniProt Q99607 1-663); conditions: protein: recombinant; tags: N-terminal GST; dsDNA, one strand shown
# Sequence of ELF4 (Q99607 whole entry): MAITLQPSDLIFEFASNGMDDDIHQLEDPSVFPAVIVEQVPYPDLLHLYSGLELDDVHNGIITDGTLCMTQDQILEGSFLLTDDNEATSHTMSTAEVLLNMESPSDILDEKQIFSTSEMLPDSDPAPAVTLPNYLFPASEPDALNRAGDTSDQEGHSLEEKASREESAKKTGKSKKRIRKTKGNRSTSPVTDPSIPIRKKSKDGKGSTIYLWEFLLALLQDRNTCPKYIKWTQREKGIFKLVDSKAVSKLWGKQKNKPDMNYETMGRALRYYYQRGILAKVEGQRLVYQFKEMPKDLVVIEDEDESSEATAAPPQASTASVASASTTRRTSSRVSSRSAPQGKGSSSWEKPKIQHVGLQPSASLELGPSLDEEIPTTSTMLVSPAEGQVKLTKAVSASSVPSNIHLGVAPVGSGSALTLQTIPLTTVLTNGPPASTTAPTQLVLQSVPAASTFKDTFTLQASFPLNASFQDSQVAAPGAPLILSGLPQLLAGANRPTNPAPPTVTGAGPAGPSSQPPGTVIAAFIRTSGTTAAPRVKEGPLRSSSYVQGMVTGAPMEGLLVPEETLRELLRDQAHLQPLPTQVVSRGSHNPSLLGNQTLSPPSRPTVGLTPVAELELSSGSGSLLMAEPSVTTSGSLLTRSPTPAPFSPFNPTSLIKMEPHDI
# In short: as §1
# ELK4 = target: T9, ELK4 (Homo sapiens, UniProt P28324-2 1-405); conditions: protein: recombinant; tags: N-terminal GST; dsDNA, one strand shown
# T9 sequence: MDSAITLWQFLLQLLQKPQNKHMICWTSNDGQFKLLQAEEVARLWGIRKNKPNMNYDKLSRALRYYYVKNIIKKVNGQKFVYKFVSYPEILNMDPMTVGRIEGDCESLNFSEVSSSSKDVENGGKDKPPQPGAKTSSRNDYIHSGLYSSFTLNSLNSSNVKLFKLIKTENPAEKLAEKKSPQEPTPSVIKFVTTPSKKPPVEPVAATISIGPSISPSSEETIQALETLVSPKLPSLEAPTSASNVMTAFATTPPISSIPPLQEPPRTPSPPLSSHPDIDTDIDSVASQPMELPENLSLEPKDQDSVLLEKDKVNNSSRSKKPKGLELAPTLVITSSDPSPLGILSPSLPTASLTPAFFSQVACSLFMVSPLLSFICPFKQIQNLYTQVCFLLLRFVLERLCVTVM
# In short: as §1
# ETV2 = target: T10, ETV2 (Homo sapiens, UniProt O00321 1-342); conditions: protein: recombinant; tags: N-terminal GST; dsDNA, one strand shown
# T10 sequence: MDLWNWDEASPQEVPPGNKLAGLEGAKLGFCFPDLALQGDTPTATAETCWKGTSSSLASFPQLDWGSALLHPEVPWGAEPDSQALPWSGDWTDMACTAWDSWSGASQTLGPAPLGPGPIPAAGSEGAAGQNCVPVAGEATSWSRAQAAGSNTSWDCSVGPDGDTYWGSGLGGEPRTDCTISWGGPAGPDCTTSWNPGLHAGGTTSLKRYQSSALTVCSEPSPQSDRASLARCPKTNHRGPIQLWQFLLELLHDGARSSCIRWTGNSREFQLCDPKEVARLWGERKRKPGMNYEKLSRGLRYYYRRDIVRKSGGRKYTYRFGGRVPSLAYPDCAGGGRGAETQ
# In short: as §1
# ELF3 = target: T11, ELF3 (Homo sapiens, UniProt P78545 1-371); conditions: protein: recombinant; tags: N-terminal GST; dsDNA, one strand shown
# T11 sequence: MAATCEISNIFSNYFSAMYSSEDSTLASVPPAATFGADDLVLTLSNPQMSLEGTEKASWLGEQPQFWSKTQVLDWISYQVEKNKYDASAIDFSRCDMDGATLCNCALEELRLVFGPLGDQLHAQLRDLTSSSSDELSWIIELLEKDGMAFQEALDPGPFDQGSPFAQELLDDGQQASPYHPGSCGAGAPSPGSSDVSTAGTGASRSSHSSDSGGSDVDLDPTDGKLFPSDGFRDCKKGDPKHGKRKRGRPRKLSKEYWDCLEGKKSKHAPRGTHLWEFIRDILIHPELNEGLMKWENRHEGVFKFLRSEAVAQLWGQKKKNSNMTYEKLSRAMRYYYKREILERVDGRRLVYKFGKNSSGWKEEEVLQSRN
# In short: as §1
# CRX = CRX (Homo sapiens, UniProt O43186 1-299); conditions: protein: recombinant; tags: N-terminal GST; dsDNA, one strand shown
# Sequence of CRX (O43186 whole entry): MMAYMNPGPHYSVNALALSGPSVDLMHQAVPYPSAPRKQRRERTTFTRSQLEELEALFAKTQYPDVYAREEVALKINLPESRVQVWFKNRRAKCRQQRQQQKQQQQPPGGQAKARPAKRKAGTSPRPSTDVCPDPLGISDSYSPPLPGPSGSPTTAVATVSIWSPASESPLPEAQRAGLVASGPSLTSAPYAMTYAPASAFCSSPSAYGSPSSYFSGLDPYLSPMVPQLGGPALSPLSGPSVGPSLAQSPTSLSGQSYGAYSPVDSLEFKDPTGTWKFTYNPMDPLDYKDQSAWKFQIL
# In short: as §1
# ETV1 = ETV1 (Homo sapiens, UniProt P50549 1-477); conditions: protein: recombinant; tags: N-terminal GST; dsDNA, one strand shown
# Sequence of ETV1 (P50549 whole entry): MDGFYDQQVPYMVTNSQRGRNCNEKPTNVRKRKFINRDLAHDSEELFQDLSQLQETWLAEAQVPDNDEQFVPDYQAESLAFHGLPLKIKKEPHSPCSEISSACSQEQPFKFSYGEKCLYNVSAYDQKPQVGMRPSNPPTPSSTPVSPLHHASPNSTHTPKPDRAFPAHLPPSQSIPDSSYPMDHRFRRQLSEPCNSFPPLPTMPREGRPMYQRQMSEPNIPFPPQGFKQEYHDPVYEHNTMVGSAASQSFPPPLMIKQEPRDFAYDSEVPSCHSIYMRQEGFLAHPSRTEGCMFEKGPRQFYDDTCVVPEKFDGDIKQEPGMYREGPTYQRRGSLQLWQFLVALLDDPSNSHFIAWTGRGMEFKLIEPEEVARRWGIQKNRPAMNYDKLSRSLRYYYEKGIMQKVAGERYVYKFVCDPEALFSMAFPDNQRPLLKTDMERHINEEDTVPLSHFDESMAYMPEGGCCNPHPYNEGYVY
# In short: as §1
sequence,measurement,setting,value
AATGCG,binding signal,FLI1,"1.24 fold enrichment (6-mer frequency, TF over GST control)"
same,binding signal,ELK1,"1.27 fold enrichment (6-mer frequency, TF over GST control)"
same,binding signal,GABPA,"1.27 fold enrichment (6-mer frequency, TF over GST control)"
same,binding signal,ERG,"1.23 fold enrichment (6-mer frequency, TF over GST control)"
same,binding signal,ELF1,"1.21 fold enrichment (6-mer frequency, TF over GST control)"
same,binding signal,EHF,"1.32 fold enrichment (6-mer frequency, TF over GST control)"
same,binding signal,SPI1,"1.58 fold enrichment (6-mer frequency, TF over GST control)"
same,binding signal,SPIB,"1.31 fold enrichment (6-mer frequency, TF over GST control)"
same,binding signal,ELK3,"1.29 fold enrichment (6-mer frequency, TF over GST control)"
same,binding signal,FEV,"1.27 fold enrichment (6-mer frequency, TF over GST control)"
same,binding signal,ETV5,"1.2 fold enrichment (6-mer frequency, TF over GST control)"
same,binding signal,HSF1,"1.13 fold enrichment (6-mer frequency, TF over GST control)"
same,binding signal,SPIC,"1.22 fold enrichment (6-mer frequency, TF over GST control)"
same,binding signal,ELF4,"1.33 fold enrichment (6-mer frequency, TF over GST control)"
same,binding signal,ELK4,"1.25 fold enrichment (6-mer frequency, TF over GST control)"
same,binding signal,ETV2,"1.34 fold enrichment (6-mer frequency, TF over GST control)"
same,binding signal,ELF3,"1.43 fold enrichment (6-mer frequency, TF over GST control)"
same,binding signal,CRX,"1.36 fold enrichment (6-mer frequency, TF over GST control)"
same,binding signal,ETV1,"1.3 fold enrichment (6-mer frequency, TF over GST control)"
